Compound activity as filed in PubChem BioAssay.
PfM18AAP inh: blocks P. falciparum M18 aspartyl aminopeptidase; recombinant PfM18AAP, H-Glu-NHMec fluorogenic cleavage; inhibition, % at 7.35 µM; actives 1.2% (n = 290,000); AID 1822;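 active = inhibition above the campaign mean inhibition over all tested compounds plus 3 SD, cut at about 28% in these data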;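 also: 0% = plate median of test compound wells and 100% = 2 mM ZnCl2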
G6PDH counter: inhibits Leuconostoc G6PDH, flagging false hits in G6PDH-based assays | actives 0.12% (n = 200,000) | inhibition, % at 5 µM | Purified L. mesenteroides G6PDH, diaphorase/resazurin coupled fluorescence, 45 min; in the data active = inhibition above about 50%
PHOSPHO1 block: PHOSPHO1 (human) inhibition; inhibition, % at 13.3 µM; recombinant PHOSPHO1, absorbance phosphatase assay; actives 1.1% (n = 290,000); in the data active = inhibition above about 60%
UBC9 SUMO inh: blocks human SUMOylation mediated by UBC9. inhibition, % at 35 µM. AID 2006. P63279. HTRF SUMOylation assay, SAE1/SAE2 + UBC9, in vitro. actives 0.36% (n = 290,000); in the data active = inhibition above about 50%, passing the limit was not always enough
p97 inhibitor: inhibitors of human p97 ATPase | P55072 | recombinant p97 ATPase, Kinase-Glo ATP luminescence, 3 h | inhibition, % at 8 µM | actives 0.42% (n = 220,000); in the data active = inhibition above about 15%;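 also: 0% = DMSO vehicle and 100% = wells lacking enzyme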
Target sequence (P55072 whole entry, looked up): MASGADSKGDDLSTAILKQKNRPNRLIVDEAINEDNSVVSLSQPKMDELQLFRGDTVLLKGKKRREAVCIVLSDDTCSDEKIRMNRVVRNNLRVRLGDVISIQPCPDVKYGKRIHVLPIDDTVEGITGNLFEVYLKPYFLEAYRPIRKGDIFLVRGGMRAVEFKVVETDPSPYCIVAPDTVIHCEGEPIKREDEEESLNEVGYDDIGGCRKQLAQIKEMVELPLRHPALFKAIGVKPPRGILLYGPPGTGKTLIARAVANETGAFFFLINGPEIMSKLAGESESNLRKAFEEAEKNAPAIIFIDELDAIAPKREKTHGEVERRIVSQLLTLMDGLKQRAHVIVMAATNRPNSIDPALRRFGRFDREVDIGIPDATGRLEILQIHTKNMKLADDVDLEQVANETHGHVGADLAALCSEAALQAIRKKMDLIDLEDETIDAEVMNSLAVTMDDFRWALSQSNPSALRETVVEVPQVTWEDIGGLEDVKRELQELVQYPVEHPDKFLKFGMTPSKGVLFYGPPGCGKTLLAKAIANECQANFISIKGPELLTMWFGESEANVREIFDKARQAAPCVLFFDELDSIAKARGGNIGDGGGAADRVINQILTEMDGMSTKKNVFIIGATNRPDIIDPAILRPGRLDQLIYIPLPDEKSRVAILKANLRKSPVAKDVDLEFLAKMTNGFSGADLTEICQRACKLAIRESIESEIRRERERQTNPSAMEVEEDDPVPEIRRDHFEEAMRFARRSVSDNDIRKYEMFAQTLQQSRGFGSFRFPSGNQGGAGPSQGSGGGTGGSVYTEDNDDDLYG
HDAC3 inh: human HDAC3 inhibition; O15379; recombinant HDAC3, fluorogenic peptide/trypsin coupled, fluorescence; actives 0.15% (n = 320,000); inhibition, % at 8.3 µM; AID 2718; in the data active = inhibition above about 26%, passing the limit was not always enough
* hit, by the source's call; ? = inconclusive; · = no result given. Shown are actives, neighbours in structure and some others; about 2.5% of the full set was active somewhere.

SMILES | PfM18AAP inh | G6PDH counter | PHOSPHO1 block | UBC9 SUMO inh | p97 inhibitor | HDAC3 inh
CC(OC(=O)C1CCCCC1)C(=O)Nc1ccc(S(N)(=O)=O)cc1 (configuration not stated) | · | · | · | · | · | 4
COCCn1c(N)c(C#N)c2nc3ccccc3nc21 | 8 | 14 | 13 | 81* | -6 | -86
CN(Cc1nc(Cc2ccccc2F)no1)Cc1cccc2ncccc12 | 10 | 51* | 30 | 4 | -7 | -1
O=c1c2ccccc2sn1-c1ccc(F)cc1 | · | · | · | · | · | 3
CN(C)c1ccc(NC(=O)CSc2nnc(-c3cccs3)n2Cc2ccco2)cc1 | -7 | 3 | 90* | -5 | 1 | 5
NS(=O)(=O)c1ccc(N=Nc2c(=O)[nH]n3c(=O)c4c([nH]c23)CCCC4)cc1 | 48* | 30 | 28 | -6 | 0 | 14
CCN1CCN(C(=O)C2CC(=O)N(c3ccc(Cl)cc3)C2)CC1 (configuration not stated) | 4 | · | 23 | 4 | · | 1
CNC(=S)NNc1nncc2ccccc12 | 30* | 2 | -107 | 7 | -1 | ?
Cc1cc(C)c2nc(Cl)c(Cl)nc2c1 | -4 | · | 27 | 3 | 6 | -8
COc1ccc(C)cc1NC(=O)CSc1nnc(COc2ccc(Cl)cc2)n1Cc1ccco1 | 4 | 4 | 23 | -38 | -8 | 5
O=C(O/N=C/c1ccc(Br)cc1)c1ccc(F)cc1 | · | · | · | · | · | -4
Clc1ccccc1-c1ncc2ccccn12 | 3 | 6 | 61* | 10 | 1 | -7
O=C(/C=C/c1ccccc1)NC(=S)NNC(=O)Cc1cccs1 | 13 | 4 | 1 | -4 | 6 | 3
CCC(=O)NCCc1nc2cc(NC(=O)c3ccc(F)cc3)ccc2n1C | -5 | · | -1 | -9 | · | -1
Cn1c(N)c(C(=O)COC(=O)c2ccc3c(c2)C(=O)N(c2ccc(Cl)cc2)C3=O)c(=O)n(C)c1=O | -10 | -2 | 56 | 5 | -1 | -1
CCc1ccc(/C(C)=N\Nc2ccc([N+](=O)[O-])cc2)cc1 | 4 | 4 | 9 | -2 | 1 | -9
Cc1nn(C(=O)c2ccccc2)c2c1C(=O)CC(C)(C)C2 | 0 | 11 | -17 | -1 | 3 | 91*
CCn1c(CC(=O)Nc2ccc(C)cc2)nnc1SCC(=O)N1CCOCC1 | 5 | · | 63* | 16 | · | 2
COc1ccccc1Nc1nc(-c2sc(NC(=O)c3cccc(Cl)c3)nc2C)cs1 | 8 | 6 | -66 | -5 | 1 | 11
Oc1ccccc1/C=N/Nc1nccnc1Cl | 23 | -4 | -16 | 9 | -13 | 5
Cc1ccc(Nc2nc(-c3sc(NC(=O)c4cccc(Cl)c4)nc3C)cs2)cc1 | -8 | 5 | -1 | 15 | 2 | ?
Cc1ccsc1/C=C/c1ccc2cccc(O)c2n1 | 8 | 13 | 86* | 27 | 2 | 3
CCc1cc(-c2n[nH]c(=S)n2-c2cccc(C)c2)cs1 | 14 | 10 | 92* | -12 | -4 | 2
O=C(N/N=C\c1ccc(-c2ccc([N+](=O)[O-])cc2)o1)c1ccc2c(c1)OCO2 | -3 | -56 | -20 | 31 | 6 | 0
N#Cc1ccc(N=c2ssnc2Cl)cc1 | 28 | 9 | -88 | -1 | -5 | 38*
Cc1cc(NC(=O)Nc2ccccc2F)ccc1Br | -3 | 5 | 28 | 4 | -1 | -6
CCN(c1ccccc1)c1cc2ccccc2c(=O)[nH]1 | 23 | · | 30 | 61* | · | -4
Cc1ccc(-c2nnn(CC(=O)NC3CCCc4ccccc43)n2)cc1 (configuration not stated) | 2 | 10 | 62* | 44 | 6 | -7
c1ccc(Nc2nc(-c3cccs3)cs2)nc1 | 1 | 7 | -7 | -35 | -1 | -4
O=C(CC(=O)Nc1cccc(Cl)c1Cl)Nc1cccc(Cl)c1Cl | -9 | · | 31 | 29 | · | 1
